In PMC9838217, “Structure of SALL4 zinc finger domain reveals link between AT-rich DNA binding and Okihiro syndrome”:
Positions count from the first letter of the chain named.

target: T1, SALL4 ZFC4 WT (HT-SELEX) (Mus musculus, UniProt Q8BX22 870-940); test: HT-SELEX; high values mean tight binding; details: protein: recombinant; vector His6-GST; dsDNA, one strand shown
T1 sequence: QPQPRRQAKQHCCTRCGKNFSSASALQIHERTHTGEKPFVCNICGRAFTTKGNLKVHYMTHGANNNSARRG
In short: (§1)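 A 100 µl reaction of 10 mM Tris–HCl pH 7.5, 50 mM NaCl, poly(dI-dC) and DTT held purified recombinant mouse SALL4 zinc finger cluster 4 (residues 870–940, 1 µg) and library DNA (1.5 µg first cycle, 200 ng later) for 10 min at room temperature. Complexes captured on Ni2+ beads were washed, PCR-amplified and reselected for up to 6 cycles, in triplicate, then MiSeq-sequenced and scanned for 6-mers. Binding signal is the read fraction of each canonical k-mer expressed as fold change over the initial random library.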

Compared with AAGACC, ACGGGA is lower in binding signal: 0.72 ± 0.0283 fold-change vs cycle 0 for the first, 0.422 ± 0.0189 fold-change vs cycle 0 for the second.

First: CGGAAG
Second: AGTTCA
The binding signal of the first is lower: 0.465 ± 0.0113 fold-change vs cycle 0 for the first, 1.42 ± 0.0499 fold-change vs cycle 0 for the second.

CATGCA and AGGCAT are within error of each other in binding signal: 0.683 ± 0.0413 fold-change vs cycle 0 for the first, 0.627 ± 0.0329 fold-change vs cycle 0 for the second.

Going from GCGAAA to CTGTAA, the binding signal rises from 0.363 ± 0.0241 fold-change vs cycle 0 to 1.29 ± 0.062 fold-change vs cycle 0.

Compared with GCAATA, AGTAAA is higher in binding signal: 1.12 ± 0.0362 fold-change vs cycle 0 for the first, 1.96 ± 0.143 fold-change vs cycle 0 for the second.

First: AAACAA
Second: CCGTAG
The binding signal of the first is higher: 1.75 ± 0.117 fold-change vs cycle 0 for the first, 0.35 ± 0.01 fold-change vs cycle 0 for the second.

Going from AGAATG to GAATAA, the binding signal rises from 1.34 ± 0.0249 fold-change vs cycle 0 to 2.13 ± 0.0471 fold-change vs cycle 0.

First: CCCAAA
Second: AAGTCT
The binding signal of the first is lower: 0.588 ± 0.013 fold-change vs cycle 0 for the first, 1.259 ± 0.00421 fold-change vs cycle 0 for the second.

TGCCAA and CATGGG are within error of each other in binding signal: 0.456 ± 0.0199 fold-change vs cycle 0 for the first, 0.477 ± 0.0485 fold-change vs cycle 0 for the second.

First: AGGAGA
Second: CAGTTA
The binding signal of the first is lower: 0.932 ± 0.027 fold-change vs cycle 0 for the first, 1.43 ± 0.0431 fold-change vs cycle 0 for the second.

First: AGAAAG
Second: CCATGC
The binding signal of the first is higher: 1.31 ± 0.0378 fold-change vs cycle 0 for the first, 0.345 ± 0.0259 fold-change vs cycle 0 for the second.

First: TACCTA
Second: ACACAA
The binding signal of the first is higher: 1.35 ± 0.0562 fold-change vs cycle 0 for the first, 1.07 ± 0.0495 fold-change vs cycle 0 for the second.

First: ACGTAA
Second: CTCTGA
The binding signal of the first is higher: 1.19 ± 0.0733 fold-change vs cycle 0 for the first, 0.812 ± 0.0446 fold-change vs cycle 0 for the second.

Compared with ACATAC, AGCTTC is lower in binding signal: 1.3 ± 0.0628 fold-change vs cycle 0 for the first, 0.709 ± 0.0328 fold-change vs cycle 0 for the second.

Going from GAGTGA to CTAAGC, the binding signal falls from 0.906 ± 0.0342 fold-change vs cycle 0 to 0.7 ± 0.0291 fold-change vs cycle 0.

Compared with CTGAGA, CTTGCC is lower in binding signal: 0.788 ± 0.03 fold-change vs cycle 0 for the first, 0.3123 ± 0.00236 fold-change vs cycle 0 for the second.

Compared with CTACCC, AGCATC is higher in binding signal: 0.454 ± 0.0263 fold-change vs cycle 0 for the first, 0.703 ± 0.0384 fold-change vs cycle 0 for the second.

Going from ATTCCA to AGGACT, the binding signal falls from 1.45 ± 0.0836 fold-change vs cycle 0 to 0.864 ± 0.0148 fold-change vs cycle 0.

Going from AACATG to AGATAG, the binding signal rises from 1.25 ± 0.0212 fold-change vs cycle 0 to 1.35 ± 0.0403 fold-change vs cycle 0.

Compared with CGTCAA, GTTCCA is higher in binding signal: 0.564 ± 0.0126 fold-change vs cycle 0 for the first, 0.74 ± 0.03 fold-change vs cycle 0 for the second.

target: T2, SALL4 ZFC4 R900W (HT-SELEX) (Mus musculus, UniProt Q8BX22 870-940, R900W); test: HT-SELEX; high values mean tight binding; details: protein: recombinant; vector His6-GST; dsDNA, one strand shown
T2 sequence: T1 sequence with R31W
In short: as §1

First: AAGACC
Second: ACGGGA
The binding signal of the first is higher: 0.834 ± 0.0193 fold-change vs cycle 0 for the first, 0.506 ± 0.0223 fold-change vs cycle 0 for the second.

First: CGGAAG
Second: AGTTCA
The binding signal of the first is lower: 0.58 ± 0.0281 fold-change vs cycle 0 for the first, 1.55 ± 0.0608 fold-change vs cycle 0 for the second.

CATGCA and AGGCAT are within error of each other in binding signal: 0.757 ± 0.0296 fold-change vs cycle 0 for the first, 0.715 ± 0.0142 fold-change vs cycle 0 for the second.

Going from GCGAAA to CTGTAA, the binding signal rises from 0.395 ± 0.00888 fold-change vs cycle 0 to 1.42 ± 0.0769 fold-change vs cycle 0.

First: GCAATA
Second: AGTAAA
The binding signal of the first is lower: 1.04 ± 0.028 fold-change vs cycle 0 for the first, 2.08 ± 0.144 fold-change vs cycle 0 for the second.

Going from AAACAA to CCGTAG, the binding signal falls from 1.82 ± 0.0942 fold-change vs cycle 0 to 0.427 ± 0.0139 fold-change vs cycle 0.

Compared with AGAATG, GAATAA is higher in binding signal: 1.52 ± 0.0481 fold-change vs cycle 0 for the first, 2.1 ± 0.122 fold-change vs cycle 0 for the second.

First: CCCAAA
Second: AAGTCT
The binding signal of the first is lower: 0.653 ± 0.0116 fold-change vs cycle 0 for the first, 1.4 ± 0.0184 fold-change vs cycle 0 for the second.

TGCCAA and CATGGG are within error of each other in binding signal: 0.502 ± 0.00872 fold-change vs cycle 0 for the first, 0.543 ± 0.0349 fold-change vs cycle 0 for the second.

First: AGGAGA
Second: CAGTTA
The binding signal of the first is lower: 1.09 ± 0.059 fold-change vs cycle 0 for the first, 1.46 ± 0.0224 fold-change vs cycle 0 for the second.
